D2 PAM-1 = Beta-Arrestin HTS for Positive Allosteric Modulators of the Human D2 Dopamine Receptor: Potentiators. AID 624464, 2012. D(2) dopamine receptor (Homo sapiens), P14416. potentiation, % (concentration not given with the values). DiscoveRx D2 beta-arrestin cells, luminescence, 90 min; 100% = 57 uM dopamine signal. 360,000 compounds, 0.23% hits; in the data active = potentiation above about 50%; inconclusive = mostly about 30% to 49%
Target sequence (P14416 whole entry, looked up): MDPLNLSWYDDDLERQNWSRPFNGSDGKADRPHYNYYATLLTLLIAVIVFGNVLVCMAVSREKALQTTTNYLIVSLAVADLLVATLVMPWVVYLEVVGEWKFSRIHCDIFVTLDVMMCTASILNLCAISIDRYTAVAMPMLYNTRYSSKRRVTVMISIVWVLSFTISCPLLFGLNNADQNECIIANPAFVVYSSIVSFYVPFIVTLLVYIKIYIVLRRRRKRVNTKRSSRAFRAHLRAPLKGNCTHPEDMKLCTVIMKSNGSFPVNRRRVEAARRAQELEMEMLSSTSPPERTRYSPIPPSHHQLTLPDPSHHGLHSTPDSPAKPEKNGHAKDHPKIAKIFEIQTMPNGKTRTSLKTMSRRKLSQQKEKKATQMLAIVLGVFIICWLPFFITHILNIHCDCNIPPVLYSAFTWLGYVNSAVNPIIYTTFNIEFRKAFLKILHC
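PathHunter D2 cells, attached overnight at 37 deg C, received compound in DMSO plus dopamine at EC20 (50 nM final) for 90 min at 37 deg C. Beta-arrestin recruitment was read as luminescence after 1 h with detection reagent at ambient temperature.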
D2 antag = HTS Assay for Allosteric Antagonists of the Human D2 Dopamine Receptor: Primary Screen for Antagonists | D(2) dopamine receptor (Homo sapiens), P14416 | HEK293 TREx D2 cells, calcium flux, dopamine EC80 | inhibition, % at 10 µM | 340,000 compounds, 2% hits | AID 485344, 2010; in the data active = inhibition above about 30%; inactive = below that, where a call was filed
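Dopamine at EC80 is the agonist stimulus; test compounds precede it by 180 s. Calcium flux read kinetically in a force-coupled, inducible HEK293 T-REx D2 cell line.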
D2 PAM-2 = HTS Assay for Positive Allosteric Modulators of the Human D2 Dopamine Receptor: Primary Screen for Potentiators. D(2) dopamine receptor (Homo sapiens), P14416. HEK293 T-REx D2, calcium flux, EC20 dopamine potentiation. potentiation, % at 10 µM. 340,000 compounds, 0.34% hits. AID 485347, 2010;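 active = potentiation over 3 SD above the plate norm, cut at about 30% in these data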
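Using a no-wash calcium dye in inducible, force-coupled HEK293 Trex cells expressing D2, we tracked fluorescence each second for 180 s after compound, then for 180 s after EC20 dopamine to detect augmented signalling.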
D2 ag-1 = Beta-Arrestin HTS for Positive Allosteric Modulators of the Human D2 Dopamine Receptor: Agonists; D(2) dopamine receptor (Homo sapiens), P14416; DiscoveRx PathHunter D2 beta-arrestin, luminescence, 90 min; 100% = 57 uM dopamine signal; activation, % (no concentration beside the values); 360,000 compounds, 0.084% hits; AID 624465, 2012; in the data active = activation above about 40%; inconclusive = between about 15% and that limit
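DiscoveRx PathHunter D2 beta-arrestin cells (2,100/well) attached overnight, then compound-stimulated 90 min at 37 C in HBSS/10 mM HEPES/0.1% Tween-20 buffer; beta-galactosidase complementation read by luminescence after 1 h at ambient temperature. Dopamine 57 uM final (EC100) as control.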
D2 ag-2 = HTS Assay for Allosteric Agonists of the Human D2 Dopamine Receptor: Primary Screen for Agonists; D(2) dopamine receptor (Homo sapiens), P14416; AID 485358, 2010; HEK293 T-REx D2 cells, calcium flux agonist mode; 340,000 compounds, 0.53% hits; activation, % at 2 µM;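 active = activation over 3 SD above normal in the single-dose calcium agonist read, cut at about 30% in these data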
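In this primary screen, compounds producing a positive calcium signal within 180 s of addition to tetracycline-induced, force-coupled HEK293 Trex D2 cells are flagged; cells are dye-loaded with a no-wash calcium kit beforehand.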
Large screens that a line does not name were inactive. An excerpt weighted towards active compounds, which were near 2.4% of everything screened.

CCOc1ccccc1NC(=O)c1cccc(NC2=NC3CS(=O)(=O)CC3S2)c1 (stereo unspecified)	none
CCC(=O)N1CCCc2cc(S(=O)(=O)Nc3ccc(C)c(C)c3)ccc21	none (no result: D2 PAM-1, D2 antag, D2 ag-1)
Cc1cc(NC(=O)CCS(=O)(=O)c2nc(-c3ccccc3)cc(C(F)(F)F)n2)no1	D2 PAM-2 38.1
COc1ccc(NC(=O)CC2SC(N3CCOCC3)=NC2=O)c(OC)c1 (stereo unspecified)	none (no result: D2 antag, D2 PAM-2, D2 ag-2)
Cc1nn2c(=O)cc(COC(=O)c3ccc(NC(=O)c4cccs4)cc3)nc2s1	none (no result: D2 PAM-1, D2 antag, D2 ag-1)
CN(CCCOc1ccccc1F)Cc1ccccc1	none
Cc1ccsc1/C=N/NC(=O)c1ccncc1	none
O=C(NCc1ccccc1)c1onc(CSc2ccc(Cl)cc2)c1C(=O)NCC1CC1	none
Cc1cc(NC(=O)CN2CC(C)OC(C)C2)n(-c2nc3ccccc3s2)n1 (stereo unspecified)	D2 antag 34
CC(C)(C)c1cc(C(F)(F)F)nc(SCCCNC(=O)c2ccco2)n1	D2 antag 35.6
Nc1nc(N)c2c(ccc3nccc32)[nH]1	D2 PAM-1 52
COC(=O)CN1C(c2ccc(OC)cc2)=Nc2ccc(Cl)cc2C1c1ccccc1 (stereo unspecified)	D2 antag 91
Cc1ccc(C(=O)NCCc2nnc3ccc(SCC(=O)Nc4ccccc4C)nn23)cc1	D2 antag 41
COc1ccc([C@H]2[C@H](C(=O)C(C)(C)C)N3N=Cc4ccccc4C3[C@]23N=C(c2ccccc2)OC3=O)cc1OC (stereo partly specified)	D2 PAM-1 58
O=C(O)c1ccc(Nc2ncnc3ccccc23)cc1	D2 antag 32
Cc1ccc(S(=O)(=O)N(C)C)cc1NC(=S)NC(C)CCC(C)C (stereo unspecified)	D2 antag 77
Cc1c(C)c2cc(Cl)c(O)c(CN(C)C)c2oc1=O	D2 antag 35
COc1ccc(Cl)cc1NC(=O)c1cc2ccc3ccc(C)[nH]c3c2n1	none (no result: D2 PAM-1, D2 antag, D2 ag-1)
CC1(OC(=O)C2CCCC2)C(=O)C=C2C=C(c3ccsc3)N(C3CCCC3)C=C2C1=O (stereo unspecified)	D2 antag 37
Cc1cc(N)nc(SCC(=O)N2C(C)CCCC2C)n1 (stereo unspecified)	D2 PAM-2 34
C[C@@H](C(=O)NC1CCN(Cc2ccccc2)CC1)N1C(=O)N2CCc3c([nH]c4ccccc34)[C@@]2(C)C1=O	none
CCN1C(=O)/C(=C/c2ccc(N3CCCC3)cc2)NC1=S	D2 ag-2 59
O=C(COC(=O)/C=C/c1cccc(F)c1)Nc1ccccc1	none
CN1/C(=C\C=C(/C#N)C(=O)Nc2ccccc2F)C(C)(C)c2ccccc21	D2 ag-2 62
COC(=O)c1cc2oc3ccccc3c2n1CC(=O)Nc1cccc(SC)c1	none (no result: D2 PAM-1, D2 antag, D2 ag-1)
CC(=O)N1CCN(c2ccc([N+](=O)[O-])cc2)CC1	none
CCNc1ccc(S(=O)(=O)N2CCCCC2)cn1	D2 antag 33
COC(=O)c1cccnc1-n1c(=O)c2cccnc2n(CC(=O)Nc2cccc(C)c2)c1=O	none (no result: D2 PAM-1, D2 antag, D2 ag-1)
Cc1cc(NC(=O)CCC(=O)N(CCC(C)C)C(C(=O)NC2CCCC2)c2ccccc2C)no1 (stereo unspecified)	D2 antag 51
CCN(C[C@H]1N[C@@](CC)(C(=O)OC)[C@H]2C(=O)N(Cc3ccccc3)C(=O)[C@@H]12)C(=O)c1ccc(C(C)(C)C)cc1	D2 PAM-1 57, D2 ag-1 inconclusive (no result: D2 antag, D2 PAM-2, D2 ag-2)
COc1ccccc1N1CCN(CC(O)COc2c(OC)cccc2OC)CC1 (stereo unspecified)	D2 antag 123
COc1ccc(C(=O)Nc2ccc(NC(=O)c3ccccc3)cc2)cc1S(=O)(=O)N1CCOCC1	none
CC1CCN(CCCCOc2cccc(Br)c2)CC1	D2 antag 91.8
Clc1ccc2oc(-c3ccccn3)nc2c1	none
Cc1nn(C)c2c1c(-c1ccccc1)cc(=O)n2Cc1ccccc1Cl	none (no result: D2 PAM-1, D2 antag, D2 ag-1)
Cc1cccc(NCc2ccc(N(C)C)cc2)n1	D2 PAM-2 33
O=C(N1CCOCC1)N1CCC(n2nnc3cc(F)ccc32)CC1	none (no result: D2 antag, D2 ag-2)

Bioassay records (PubChem)
